Each structure is given as a SMILES string. Results filed as inconclusive are left out. Where a call stands in place of a potency, no number is given. Active and inactive are the calls of the source. Calls come from the whole dose curve; as a rule, active = well fitted inhibition curve with a large enough effect; inconclusive = small, poorly fitted or top-dose-only effect; inactive = no such curve, though single readings can be large or run the other way.

These results are taken from PubChem BioAssay (NCATS).
Potency is the fitted concentration of half-maximal effect.

The assay in a line: qHTS for Inhibitors of ATXN expression: Validation (AID 588378). Note: nearly all actives have a fitted effect of over 75% in size. To be noted: cell-based ATXN2 expression reporter assay, luminescence; series mostly up to 57.1 µM. The text has this: Spinocerebellar ataxia type 2 (SCA2) is a multisystem neurodegenerative disease caused by a dominantly-acting mutation leading to expansion of a polyQ domain in the ataxin-2 protein (ATXN2). SCA2 patients develop progressive ataxia and later lose function in other neuronal systems. Prominent parkinsonian signs develop in some patients. Similar to many neurodegenerative disorders, no symptomatic or disease-modifying treatments are known.
The primary objective of project is to identify compounds inhibiting ATXN2 expression and to test them for efficacy in SCA2 mouse models. To this end, in a collaboration between Dr. Daniel Scoles and scientists at NCGC, a cell-based assay adapted to high-throughput screening has been developed to screen the NIH Molecular Libraries Small Molecule Repository (MLSMR).
NIH Chemical Genomics Center [NCGC]
NIH Molecular Libraries Probe Centers Network [MLPCN]
Assay Submitter (PI): Stefan Pulst and Daniel Scoles, University of Utah
4 ul of HEK293-ATXN2-FFLuc cell suspension (TBD cells/microL in phenol-red free DMEM) are dispensed into Greiner white solid bottom 1536-well assay plates, yielding a final well density of TBD cells/well. Plates are incubated for 2 hrs at 37 degrees C in 5% humidified CO2 to allow cell attachment. Compounds are then transferred via Kalypsys pin tool equipped with 1536-pin array (10nl slotted pins, V&P Scientific, San Diego, CA). In addition, duplicate serial dilutions of the control compounds ChemBridge 5553825, a previously identified ATXN2 expression inhibitor, and a known luciferase inhibitor, are pin-transferred. After incubation at 37 degrees C in 5% humidified CO2 for 24 hrs, CellTiter-Fluor reagent (1 ul) (Promega, Madison, WI) is then added and plates are incubated for 30 minutes, before being transferred to a ViewLux high-throughput CCD imager (PerkinElmer), wherein single end-point fluorescence measurements are acquired using the 405 nm excitation/525 nm emission filter set to assess cell viability. Next, Bright-Glo luciferase substrate detection reagent (3 ul) (Promega, Madison, WI) is added to each well and incubated for an additional 5 minutes. Luminescence is then measured on the ViewLux imager equipped with a clear emission filter using a 2 sec exposure.
A general note: In qHTS, concentration-response curves come from the screen itself.
As to `Cc1cccc(C)c1OCC(C)N` (stereo not drawn), the Potency result was “inactive”.
The entry for `C[N+](C)(C)CCCCCC[N+](C)(C)C` is “inactive”; for `O=C(NCCN1CCOCC1)c1ccc(Cl)cc1` it is “inactive”.
To `CC(=O)N[C@@H](CS)C(=O)O` belongs “inactive”.
The entry for `NCCS` is “inactive”.
Turning to `NC(N)=Nc1nc(CSCC/C(N)=N/S(N)(=O)=O)cs1`, the Potency entry is “inactive”.
The entry for `Clc1ccc(Cn2c(CN3CCCC3)nc3ccccc32)cc1` is “inactive”.
As for `CCN1CCC[C@H]1CNC(=O)c1cc(S(N)(=O)=O)ccc1OC`, the Potency result is “inactive”.
To `CC(=O)c1ccc(S(=O)(=O)NC(=O)NC2CCCCC2)cc1` belongs “inactive”; to `CC(C)NCC(O)COc1cccc2[nH]ccc12` (stereo not drawn), “inactive”; to `CCN(CC)CCNC(=O)c1ccc(N)cc1`, “inactive”.
Regarding `CCCNC(=O)NS(=O)(=O)c1ccc(Cl)cc1`, the Potency entry is “inactive”.
To `COc1ccc(Cc2nccc3cc(OC)c(OC)cc23)cc1OC` belongs “inactive”; to `COc1ccccc1N1CCN(CCCNc2cc(=O)n(C)c(=O)n2C)CC1`, “inactive”; to `CC(=O)CCCCn1c(=O)c2c(ncn2C)n(C)c1=O`, “inactive”.
To `CCCCCN(C)CCC(O)(P(=O)(O)O)P(=O)(O)O` belongs “inactive”; to `CCCCC1C(=O)N(c2ccccc2)N(c2ccccc2)C1=O`, “inactive”.
The figure for `CC/C(=C(\c1ccccc1)c1ccc(OCCN(C)C)cc1)c1ccccc1` is 22.4 µM (active); for `CC(C)OC(=O)C(C)(C)Oc1ccc(C(=O)c2ccc(Cl)cc2)cc1` it is “inactive”; for `CCn1cc(C(=O)O)c(=O)c2ccc(C)nc21` it is “inactive”.
In the case of `CCN(CC)CCOC(=O)c1ccc(N)cc1`, the Potency result is “inactive”.
The entry for `O=c1c(-c2ccc(O)cc2)coc2cc(O)ccc12` is “inactive”; for `CC1=C(/C=C/C(C)=C/C=C/C(C)=C/C(=O)Nc2ccc(O)cc2)C(C)(C)CCC1` it is 31.6 µM (active).
Regarding `O=C1NC(=O)C(c2ccccc2)(c2ccccc2)N1`, the Potency entry was “inactive”.
To `C[N+](C)(C)CC(=O)O` belongs “inactive”; to `COc1cccc(-c2cc(=O)c3ccccc3o2)c1N`, “inactive”.
The entry for `CCN(CC)C(=O)c1ccc(O)c(OC)c1` is “inactive”; for `O=C1NCC2(CCN(CCc3ccccc3)CC2)O1` it is “inactive”; for `O=c1cc(-c2ccc(O)cc2)oc2cc(O)cc(O)c12` it is “inactive”.
As for `CN(C)CCC(c1ccccc1)c1ccccn1` (stereo not drawn), the Potency entry was “inactive”.
As for `CC(=O)O[C@]1(C(C)=O)CC[C@H]2[C@@H]3C=C(Cl)C4=CC(=O)[C@@H]5C[C@@H]5[C@]4(C)[C@H]3CC[C@@]21C`, the Potency result was “inactive”.
To `CC1(C)CCC2=C(O1)c1ccccc1C(=O)C2=O` belongs 22.4 µM (active).
The entry for `O=C(O)CCc1nc(-c2ccccc2)c(-c2ccccc2)o1` is “inactive”.
